# Screening data: PubChem, several laboratories
# Vif imaging – blocks HIV Vif function; inhibition, % at 7.49 µM; HEK293T cells, Vif self-association by quenched fluorescence, imaging, 24 h; hit rate 0.35% among 340,000; in the data active = inhibition above about 50%, passing the limit was not always enough
# RAD54 inh – RAD54 (human) branch migration inhibition | AID 602329 | inhibition, % at 10.4 µM | hit rate 0.14% among 360,000 | Q92698 | RAD54 Holliday junction branch migration, FAM/BHQ fluorescence;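 active = mean normalized replicate activity at least 40 and at least half of replicates scoring 40 or more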;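 note: inhibitors cause a drop in the FAM fluorescence signal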
# Myeloid diff MLP – myeloid differentiation induction | ER-HoxA9 myeloid progenitors, lysozyme-GFP differentiation, flow cytometry | calls only at 10 µM | hit rate 1% among 360,000 | AID 624256;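 active = normalized GFP-positive differentiation at or above the plate's own cutoff, the solvent-only control mean plus 3 SD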;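 note: cells exposed to compound for four days before flow analysis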
# ABCB6 inh 2 – human ABCB6 transporter inhibition; Q9NP58; K562-ABCB6 porphyrin accumulation, flow cytometry, 1 h; hits give low values; fluorescence ratio to DMSO, % at 10 µM; hit rate 0.19% among 360,000; AID 602162;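 active = fluorescence ratio to DMSO below 75%, the collection mean minus 3 SD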;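 note: signal is porphyrin accumulated inside mitochondria; lower ratio means ABCB6 inhibition with less porphyrin fluorescence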
# Target sequence (Q9NP58 whole entry, looked up): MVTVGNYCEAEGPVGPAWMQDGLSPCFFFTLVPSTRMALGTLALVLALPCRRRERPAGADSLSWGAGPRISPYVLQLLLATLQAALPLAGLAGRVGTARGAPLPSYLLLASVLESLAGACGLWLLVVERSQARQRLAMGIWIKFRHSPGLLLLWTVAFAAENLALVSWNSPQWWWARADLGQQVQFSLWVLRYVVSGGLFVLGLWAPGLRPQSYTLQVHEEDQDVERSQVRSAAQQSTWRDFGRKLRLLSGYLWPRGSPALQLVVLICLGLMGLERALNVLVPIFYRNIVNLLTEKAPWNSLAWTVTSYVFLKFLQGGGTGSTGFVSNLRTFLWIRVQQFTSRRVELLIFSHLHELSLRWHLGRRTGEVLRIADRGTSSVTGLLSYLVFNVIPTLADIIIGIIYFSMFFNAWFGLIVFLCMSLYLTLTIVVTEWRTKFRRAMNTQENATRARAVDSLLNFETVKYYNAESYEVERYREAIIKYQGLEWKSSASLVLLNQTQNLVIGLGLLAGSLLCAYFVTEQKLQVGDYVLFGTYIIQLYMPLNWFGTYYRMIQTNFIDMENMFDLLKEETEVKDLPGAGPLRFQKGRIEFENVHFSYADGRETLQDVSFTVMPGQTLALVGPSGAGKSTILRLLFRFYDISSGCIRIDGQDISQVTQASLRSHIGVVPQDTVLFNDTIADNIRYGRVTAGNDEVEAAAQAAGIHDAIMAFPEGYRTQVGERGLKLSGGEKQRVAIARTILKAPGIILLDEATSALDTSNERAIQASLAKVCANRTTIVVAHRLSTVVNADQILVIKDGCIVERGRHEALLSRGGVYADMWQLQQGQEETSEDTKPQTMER
# Glyco luc inh – N-linked glycosylation inhibition. reporter increase, % at 12.5 µM. D54 ERlucT glycosylation luciferase reporter, 24 h; percent of 100 nM tunicamycin response. hit rate 0.23% among 360,000;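 active = mean luciferase reporter signal, scaled so untreated is 0 and the glycosylation-blocking control 100, at or above a set limit in every replicate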;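 note: luciferase carries N-glycosylation sites so blocking glycosylation raises the light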
# ABCB6 blocker 1 – human ABCB6 transporter inhibition; K562-ABCB6 porphyrin accumulation, flow cytometry, 1 h; hits give low values; shares compounds with ABCB6 inh 2; ratio response (% of DMSO), % at 10 µM; 700 tested, under 10 active;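 active = repeat-averaged ratio response below 75% of DMSO, the collection mean minus 3 SD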;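 note: median porphyrin fluorescence at 575 nm with 488 nm excitation from mitochondria; lower ratio means less porphyrin signal so ABCB6 inhibition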
# Numbers stand for hits; – = inactive; ? = inconclusive; · = no result given. Compounds with a hit are over-represented: about 1.6% of the library has one in this group of screens.
SMILES,Vif imaging,RAD54 inh,Myeloid diff MLP,ABCB6 inh 2,Glyco luc inh,ABCB6 blocker 1
CCCC(=O)NC(NC(=S)Nc1ccc(S(N)(=O)=O)cc1)C(Cl)(Cl)Cl (stereo unspecified),–,·,–,–,–,·
Cc1cccc(NC(=O)C2CCN(S(=O)(=O)c3c(C)noc3/C=C/c3ccco3)CC2)n1,–,·,–,51,–,–
O=C(C[C@@H]1C=C[C@H](NC(=O)C2CCC2)[C@@H](CO)O1)NCc1ccncc1,·,–,·,·,·,·
COc1ccccc1-c1nnc(SC/C(O)=C(\C#N)c2nc3ccccc3[nH]2)n1C1CCCCC1,–,·,–,71,–,–
COc1ccccc1OCCNC(=O)c1ccc(S(=O)(=O)N(C)C)cc1,·,–,–,–,–,·
Cc1nc2c3cc(Cl)ccc3n(CCN3CCOCC3)c2s1,–,·,–,–,–,·
C#CC[N+]1(CC#Cc2ccccc2)CCCCC1,–,·,–,–,–,·
C[C@@H]1CN([C@H](C)CO)C(=O)c2cc(C#Cc3ccccc3F)cnc2O[C@@H]1CN(C)C(=O)C1CC1,·,–,·,·,·,·
O=C1NC(=O)/C(=C/c2ccc(-c3cccc([N+](=O)[O-])c3)o2)S1,–,–,–,–,–,·
CN(C)C(=O)c1cccc(-c2ccc3c(c2)[C@@H]2[C@@H](CCN2C(=O)c2ccccc2F)[C@@H](CO)N3)c1,·,–,·,·,·,·
COc1ccc(NC(=O)N(C)C[C@H]2Oc3ccc(NC(=O)Nc4ccc5c(c4)OCO5)cc3CC(=O)N([C@@H](C)CO)C[C@H]2C)cc1,·,–,·,·,·,·
CC(=O)N(C)C[C@H]1Oc2cc(C#CCC(C)C)ccc2S(=O)(=O)N([C@H](C)CO)C[C@@H]1C,·,–,·,·,·,·
Cc1cc(NC(=O)CSc2nnnn2-c2ccc(C)c(Cl)c2)no1,–,–,–,72,–,–
CC1(C(=O)NS(=O)(=O)c2cccc(C#N)c2)CCN1C(=O)Cc1ccc(Cl)cc1Cl (stereo unspecified),–,–,–,–,–,·
O=C(C1CCCCC1)N1CCC(c2nc3c(nnn3Cc3c(F)cccc3Cl)c(=O)[nH]2)CC1,–,–,–,–,–,–
CC(=O)Nc1ccc(NC(=O)CSC2=NS(=O)(=O)c3cc(Cl)ccc3N2)cc1,–,–,–,56,–,–
CC(=O)c1cccc(-c2ccnc3c2CC(C(=O)Nc2ccc(F)c(Cl)c2)O3)c1 (stereo unspecified),–,–,–,–,–,–
CC1(C(=O)NS(=O)(=O)c2ccc(C#N)cc2)CCN1C(=O)Cc1cccc2ccccc12 (stereo unspecified),–,–,–,65,–,–
COc1ccc(CC(N)c2csc(NC(=O)c3ccccc3)n2)cc1 (stereo unspecified),–,–,–,71,–,–
Cc1ccc(CN(C(=O)c2csnn2)C(C(=O)NC2CCCC2)c2ccco2)cc1 (stereo unspecified),–,–,–,73,–,–
COc1ccccc1NC(=O)N[C@H]1C=C[C@@H](CC(=O)N[C@H](C)c2ccccc2)O[C@H]1CO,·,–,·,·,·,·
CSC1=NSC2=NC(=O)/C(=C/c3coc4ccccc4c3=O)C(=N)N12,–,·,–,–,–,·
CCCCCCC(=O)N1CCC(c2nc3c(nnn3Cc3ccccc3Cl)c(=O)[nH]2)CC1,·,–,–,–,–,–
Cc1ccc(OCC(=O)Nc2ccncc2)cc1C,–,–,–,74,–,–
Cc1ccc2nc(SCC(=O)NCC3CCCO3)c(C#N)cc2c1 (stereo unspecified),·,–,–,–,–,·
SMILES,Vif imaging,RAD54 inh,Myeloid diff MLP,ABCB6 inh 2,Glyco luc inh,ABCB6 blocker 1
CC(OC(=O)c1ccc(=O)n(Cc2ccccc2)n1)C(=O)Nc1cccc(Cl)c1 (stereo unspecified),–,–,–,68,–,–
C[C@H](CO)N1C[C@H](C)[C@H](CN(C)C(=O)c2ccncc2)OCCCC[C@H](C)Oc2ccc(NS(=O)(=O)c3ccc(F)cc3)cc2C1=O,·,–,·,·,·,·
C[C@H]1CN([C@@H](C)CO)C(=O)c2cccc(NS(=O)(=O)c3ccc(F)cc3)c2O[C@@H]1CN(C)S(=O)(=O)c1ccccc1,·,–,·,·,·,·
COCCCNC(=O)c1ccc2c(c1)CCN2S(C)(=O)=O,–,–,–,69,–,–
C[C@@H]1CN([C@@H](C)CO)S(=O)(=O)c2ccc(C3=CCCC3)cc2O[C@H]1CN(C)C(=O)Cc1ccncc1,·,–,·,·,·,·
O=[N+]([O-])c1ccc(OCCn2cncn2)cc1,–,·,–,63,–,–
O=C(CSc1nc2ccccc2c(=O)n1-c1ccccc1)NCc1ccc2c(c1)OCO2,–,–,–,–,–,·
O=C(Nc1cccc2ccccc12)/C(=C/c1cccc([N+](=O)[O-])c1)NC(=O)c1cccs1,–,–,–,–,–,·
CCOc1ccc2[nH]c(C(=O)N/N=C/c3ccccc3OC)cc2c1,–,–,?,–,–,·
Cc1coc2c1c(C)cc1oc(=O)c(Cc3ccccc3)c(C)c12,–,–,–,66,–,–
COc1ccc(NC(=O)c2cccc(S(=O)(=O)N3CCN(c4ccccc4)CC3)c2)c(OC)c1,–,–,–,–,–,·
COc1ccc(S(=O)(=O)NC(=O)C2(C)CCN2C(=O)Cc2cccc3ccccc23)cc1 (stereo unspecified),–,–,–,–,–,–
Cc1nn(-c2ccccc2Cl)c(Cl)c1/C=N/Nc1nc2ccccc2s1,–,·,–,66,–,–
Cc1csc(Sc2nc3c(c(=O)[nH]c(=O)n3C)n2Cc2ccccc2Cl)n1,–,–,–,–,–,·
CO[C@H](CN(C)C(=O)c1ccc2c(c1)OCO2)[C@H](C)CN([C@H](C)CO)S(=O)(=O)c1ccccc1,·,–,·,·,·,·
C[C@@H]1CN([C@@H](C)CO)C(=O)c2cc(NC(=O)CCCN(C)C)ccc2O[C@@H](C)CCCCO[C@H]1CN(C)Cc1ccc(C(F)(F)F)cc1,·,–,·,·,·,·
COc1ccccc1CN(C)C(=O)C(c1ccccc1)c1ccccc1,–,–,–,73,–,–
COc1ccc(N2CCN(C(=O)c3cc(-c4ccc(F)cc4)[nH]c3C)CC2)cc1,–,–,–,71,–,–
CC(C)(C)c1ccc(CC(=O)N2CCC2(C)C(=O)NS(=O)(=O)c2cccc(C#N)c2)cc1 (stereo unspecified),–,–,–,61,–,–
CCOC(=O)C1=C(C)NC(C)=C(C(=O)OCC)C1C(=O)OCC(=O)N(C)Cc1ccccc1,–,·,–,74,–,–
CC1(C(=O)NS(=O)(=O)c2cccc(C#N)c2)CCN1C(=O)Cc1ccccc1Cl (stereo unspecified),–,–,–,–,–,–
CNC(=O)c1ccc(-c2sc3nc(N4CCOCC4)c4c(c3c2N)CC(C)(C)OC4)o1,–,–,–,–,–,·
O=C(Cn1cc(C(=O)c2cccs2)c2ccccc21)NC1CCCCC1,–,–,–,60,–,–
COc1ccc(C(C)NC(=O)CCc2ccccc2)cc1 (stereo unspecified),–,–,–,–,–,·
CO[C@H]1CN(C)C(=O)c2cc(NC(C)=O)ccc2OC[C@@H](C)N(C(=O)C2CC2)C[C@H]1C,·,–,·,·,·,·
